This is an account of results in PubChem BioAssay AID1745850 (National Center for Advancing Translational Sciences (NCATS), 2022).

The whole screen tested about 2,100 compounds, of which about 260 (12%) were called active. Not shown: some 58% with an inconclusive outcome. Calls follow the shape of the dose curve; as a rule, active = well fitted cell-killing curve with a large enough effect; inconclusive = small, poorly fitted or top-dose-only effect, or effect the other way; inactive = flat fitted curve, though single readings scatter. Some of the results follow. A call without a number means that no potency is given here.
Potency is read from the fitted curve at half-maximal effect.

The nature of the assay: Viability Counterscreen for Confirmatory qHTS for Inhibitors of ATXN expression. Also: nearly all actives have a fitted effect of over 50% in size. Conditions: HEK-293 ATXN2-luc cells viability, CellTiter-Fluor, 24 h. In short, it runs like this: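 Luminescence read-out (SteadyGlo, 5 min) followed a 30 min Gly-Phe-AFC (25 uM final) viability fluorescence read. ATXN2-luciferase reporter cells were exposed 24 h to a dilution series. Medium-only wells served as the 100% inhibition reference.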
On the technique in general: The purpose of a counterscreen is to sort out artefacts and off-target activity.
For `O=C(Nc1cccc(C(F)(F)F)c1)Oc1ccc(Cl)c2cccnc12`, the Potency result is “inactive”. On to `CCOC(=O)Oc1c(OC)cc(C(=O)O[C@@H]2C[C@@H]3CN4CCc5c([nH]c6cc(OC)ccc56)[C@H]4C[C@@H]3[C@H](C(=O)OC)[C@H]2OC)cc1OC`, for which the Potency result was “inactive”. With `CCn1c2ccccc2c2cc(NC(=O)COC(=O)C3CCC(=O)N3)ccc21` (configuration not stated), the Potency result was “inactive”. With `Cc1cccc(N2CCN(C(=O)CNC(=O)Cc3ccccc3)CC2)c1C`, the Potency result is “inactive”. To `COc1cc(C(=O)N/N=C(\Cc2ncc[nH]2)c2ccccc2)cc(OC)c1OC` belongs “inactive”; to `CN(C)CCCN(C(=O)c1ccc(S(=O)(=O)N(C)Cc2ccccc2)cc1)c1nc2cc3c(cc2s1)OCO3`, 25.1 µM (active).

Regarding `Cc1ccc(/C=C2/CNC/C(=C/c3ccc(C)cc3)C2=O)cc1`, the Potency is 11.2 µM (active).

For `O=C(NNC(=O)c1csc(-c2cnccc2C(F)(F)F)n1)c1ccc(C(F)(F)F)cc1`, the Potency entry was “inactive”. Consider `CCOC(=O)C1CCN(c2ncnc3c2cnn3-c2ccc(Cl)cc2)CC1`, for which the Potency result was “inactive”. Regarding `CCC1=C(OC(=O)N(CC)CC)N2C(=O)OC(=NCCc3c[nH]c4ccccc34)[C@]2(Cc2ccccc2)[C@H]2C1=CC[C@H]1C(=O)N(c3ccccc3)C(=O)[C@H]12`, the Potency result is “inactive”.

Take `CCC(C)(C)c1ccc(OCCCC[n+]2ccccc2)c(C(C)(C)CC)c1`: the Potency entry is “inactive”.

`Cc1ccc(-c2ccc(/C=N/c3ncn[nH]3)o2)cc1Cl`: the Potency result was “inactive”. Take `Cn1c(CO)c(-c2ccccc2)c2cc([N+](=O)[O-])ccc21`: the Potency result is “inactive”. To `O=C(CN1C(=O)c2ccccc2S1(=O)=O)N1CCc2ccccc21` belongs “inactive”; to `O=C1C=C(NCCc2cc(Br)c(O)c(Br)c2)C(=O)c2ncccc21`, 10 µM (active). Consider `COc1ccc(/C(N)=N/OC(=O)N2CCOCC2)cc1`, for which the Potency entry was “inactive”. To `O=C(NCC(=O)N1CC(O)CC1C(=O)N1CCCC1C(=O)OCc1ccccc1)OCc1ccccc1` (configuration not stated) belongs “inactive”. Turning to `Cc1ccsc1/C=C/C1=Cc2c(sc(NC(=O)CSc3n[nH]c(N)n3)c2C#N)C(C)(C)C1`, the Potency result was “inactive”. Turning to `COC(=O)N/N=C/c1cn(CC(C)COc2ccccc2)c2ccccc12` (configuration not stated), the Potency result is “inactive”.

On to `COc1ccc(N(C)S(=O)(=O)c2ccc(Cl)c(C(=O)NCCc3ccc(Cl)cc3)c2)cc1`, for which the Potency entry is “inactive”. To `CCOC(=O)N1CCN(Cc2cc(Cl)c3cccnc3c2O)CC1` belongs “inactive”; to `Nc1cccc2nc3ccccc3cc12`, “inactive”. Regarding `CC[n+]1c(C=C2C=C(C)OC(C)=C2)sc2ccccc21`, the Potency was 11.2 µM (active). To `C(=N\Nc1nc2ccccc2[nH]1)/c1cccc2nccnc12` belongs “inactive”; to `CN(Cc1ccccc1)C(=O)c1ccc(Nc2nc(C(N)Cc3ccccc3)cs2)nc1` (configuration not stated), 14.1 µM (active); to `CCc1ccc(C(O)c2ncc(-c3cccc(C(F)(F)F)c3)[nH]2)cc1` (configuration not stated), “inactive”. Take `COc1ccc(CCNC(=O)c2cc3c(F)cccc3s2)cc1OC`: the Potency entry was “inactive”. To `O=C(Nc1ccc[n+](CC(=O)c2cccc3ccccc23)c1)c1ccccc1` belongs 3.16 µM (active).

`Cc1cccc(OCCSc2nc3ncnc(N)c3[nH]2)c1`: the Potency entry is “inactive”. `COc1cc([N+](=O)[O-])cc(/C=N/NC(=O)c2ccc(NC(=O)c3ccc(C)cc3)cc2)c1O`: the Potency is 1.78 µM (active). With `Clc1ccc(CSc2ccc(-c3ccccn3)nn2)cc1`, the Potency result is “inactive”. Regarding `CCN(CC)c1ccc(C(=O)N/N=C/c2ccccc2OC(F)F)cc1`, the Potency result was “inactive”.

In the case of `CC(=O)Nc1ccc(CNc2nc3cc(-c4ccccc4C)sc3c(=O)n2C)cc1`, the Potency entry was “inactive”. `Cc1cccc2sc(NNC(=O)c3ccc(S(=O)(=O)N4CC(C)CC(C)C4)cc3)nc12` (configuration not stated): the Potency was 11.2 µM (active). Take `O=C(/C=C/NNC(=O)c1ccccc1)c1ccc([N+](=O)[O-])cc1`: the Potency is 12.6 µM (active).

Consider `CCc1nc2c(OCCOc3ccc(F)cc3)cccn2c1N(C)C(=O)c1ccco1`, for which the Potency entry is “inactive”. For `OC1(c2ccc(Br)cc2)CCNCC1`, the Potency entry was “inactive”. To `CC(=O)Oc1ccc(C23c4ccccc4C2(OC(C)=O)c2cc(OC(C)=O)ccc23)cc1` (configuration not stated) belongs 28.2 µM (active). Under `CC(C)=CCc1ccc(O)c(=O)cc1C(C)C` stands “inactive”. Turning to `Cc1cc2c(c(/C=C/C(=O)c3ccccc3)c1)OC1(C=C2)Oc2ccccc2C(=O)N1C` (configuration not stated), the Potency was 25.1 µM (active). In the case of `CCOc1cc(/C=C2\SC(=N)N(c3nccs3)C2=O)ccc1OCCN1CCOCC1`, the Potency was 25.1 µM (active). With `O=C(N/N=C/c1ccc(O)cc1O)c1ccncc1`, the Potency result was “inactive”.

Regarding `O=S(=O)(Nc1cccc2cccnc12)c1ccccc1`, the Potency is 1.78 µM (active). Regarding `COc1cc2ccnc(Cc3cccc(OC)c3OC)c2cc1OC`, the Potency result is “inactive”. On to `O=C(NC1=CC(=O)c2ccccc2C1=O)c1ccccc1`, for which the Potency was 14.1 µM (active). Regarding `OC(c1ccccn1)(c1ccccn1)c1ccccn1`, the Potency entry is “inactive”. Take `Cc1ccc(-c2nc3cc(Br)cnc3nc2-c2ccc(C)cc2)cc1`: the Potency result was “inactive”. Consider `CC(C)CC(N)c1csc(Nc2ccc(C(=O)N(C)Cc3ccccc3)cn2)n1` (configuration not stated), for which the Potency was 14.1 µM (active). Take `CN(CCc1ccccc1)c1cc2c(c3c1ccn3C)C1CCC2O1` (configuration not stated): the Potency entry was “inactive”. To `COC(=O)[C@H]1C[C@H](OC(=O)NC2CC2)[C@@]2(O)CN(S(=O)(=O)c3ccc(C)cc3)CC2[C@H]1C(=O)OC` (some centres not stated) belongs “inactive”. For `O=C(C(Br)=Cc1ccccc1)c1ccccc1`, the Potency is 7.94 µM (active). With `COc1cc(Br)cc(/C=N/NC(=O)Cc2ccccc2)c1O`, the Potency result was “inactive”. Take `CCC1=C(CC2NCCc3ccccc32)CC2c3cc(OC)c(OC)cc3CCN2C1` (configuration not stated): the Potency was 10 µM (active). Under `COc1cc2cc(C(=O)NC(C)c3cccc4ccccc34)c(N)nc2cc1OC` (configuration not stated) stands “inactive”; under `CCOC(=O)c1c(C)sc2c1N(C(=O)CN(CC)CC)c1cc(Cl)ccc1S2`, 22.4 µM (active); under `COc1ccc(C(=O)/C=C/c2ccc(OC3CSC3)cc2)cc1OC`, “inactive”. As for `CC(C)(C)c1ccc(CC(=O)N2CCC2(C)C(=O)Nc2cnc3ccccc3c2)cc1` (configuration not stated), the Potency entry is “inactive”. In the case of `O=C(CCN1CCN(c2ccccc2)CC1)N/N=C/c1ccccc1O`, the Potency result is “inactive”.

With `CCOC(=O)C(CC)(CC)C(=O)/C=C/c1ccc(OC)cc1`, the Potency result is “inactive”. On to `Cc1cc(C)cc(NC(=O)/C(C#N)=C/c2cn(CC(=O)NCc3ccco3)c3ccccc23)c1`, for which the Potency entry is “inactive”. Under `Cc1ccc2nc(-c3ccccc3)nn2c1` stands “inactive”; under `CCCc1nc2c(c(=O)c3ccccc3n2C)c(=O)n1C1CCCCCC1`, 28.2 µM (active). In the case of `CCn1c(C)cc(C(=O)COC(=O)c2ccccc2[N+](=O)[O-])c1C`, the Potency entry is “inactive”. As for `CCOCCn1ccc2c(OCC(=O)Nc3ccc(OC)c(OC)c3)cccc2c1=O`, the Potency entry is “inactive”. As for `CCCCn1c(/C=N/Nc2nc3ccccc3[nH]2)nc2ccccc21`, the Potency entry was “inactive”. For the compound `COC(=O)COc1ccc(-c2nccc(-c3ccccn3)n2)cc1`, the Potency entry was “inactive”.

As to `C/[N+]([O-])=C\c1cccc(OCCN2CCN(c3ncc(C(F)(F)F)cc3Cl)CC2)c1`, the Potency result was “inactive”.

On to `CC(C)=C1SC(N2CCN(c3ccc(C)c(Cl)c3)CC2)=NC1=O`, for which the Potency result was “inactive”. With `Cc1ccc(OCC(O)Cn2c(=N)n(CCN3CCCCC3)c3ccccc32)cc1` (configuration not stated), the Potency was 22.4 µM (active). `Cc1cc(C)cc(OCC(=O)NNC(=S)NC(=O)C2CC2)c1`: the Potency result is “inactive”. `CC(=O)Oc1c(Br)cc(N(C(C)=O)S(=O)(=O)c2ccccc2)c2ccccc12`: the Potency is 28.2 µM (active). To `CSCC[C@H](NC(=O)OC(C)(C)C)C(=O)N/N=C/c1cccc2cccnc12` belongs “inactive”; to `C/C(=N\Nc1cc(N2CCOCC2)nc(C)n1)c1cccc([N+](=O)[O-])c1`, “inactive”; to `COc1ccc(Cn2c(O)c(/C=N/NC(=O)c3cccnc3)c3ccccc3c2=O)cc1`, “inactive”. To `Cc1onc(-c2ccccc2)c1C(=O)Nc1ccc(S(=O)(=O)NC(C)(C)C)cc1` belongs “inactive”; to `CCn1ccnc1CN1CCCC(C(=O)c2ccc3cc(OC)ccc3c2)C1` (configuration not stated), “inactive”. Take `CCCCC(=O)NC(c1ccc(N(CC)CC)cc1)c1ccc2cccnc2c1O` (configuration not stated): the Potency result is “inactive”. With `Cc1sc2cc3c(c(C(=O)c4ccccc4)[n+]2c1C)-c1cccc2cccc-3c12`, the Potency was 12.6 µM (active). `COc1ccc(N(CC(=O)N2CCN(c3ccc(Cl)cc3)CC2)S(=O)(=O)c2c(C)n[nH]c2C)cc1`: the Potency entry is “inactive”. As to `O=C(C1CCC(CNS(=O)(=O)c2cccc3nsnc23)CC1)N1CC=C(c2ccccc2)CC1` (configuration not stated), the Potency result was “inactive”. On to `CCOC(=O)[C@H]1[C@H]2COc3ccc(OC)cc3[C@@H]2N2C(=O)c3cc(OC)c(OC)cc3NC(=O)[C@@]12C`, for which the Potency result is “inactive”. Turning to `CCOC(=O)c1ccc(N=c2sc(C(=O)OC)cc(=O)n2-c2ccc(C(=O)OCC)cc2)cc1`, the Potency entry was “inactive”. On to `Cc1ccc(S(=O)(=O)Nc2cc(Cl)c(O)c3ncccc23)cc1`, for which the Potency was 10 µM (active).

As to `O=C1CCCC(O)=C1C=NCc1ccccc1`, the Potency entry is “inactive”. Regarding `CCc1nnc(NC(=O)c2ccc(S(=O)(=O)N(C)c3ccccc3)cc2)o1`, the Potency entry was “inactive”. Under `COc1cc(NC(=O)c2cccc3c(-c4cnn(C)c4)coc23)cc(OC)c1OC` stands 31.6 µM (active); under `COc1ccc(-c2sc3ccc(OC)cc3c2-c2ccc(O)cc2)cc1`, “inactive”; under `O=C(NCc1ccco1)c1ccc(-c2cccc(Cl)c2)o1`, “inactive”.

In the case of `Cc1cccn2c(=O)c3cc(C(=O)NCCc4ccccc4)c(=N)n(CCCn4ccnc4)c3nc12`, the Potency result was “inactive”. Turning to `CC1(C)Cc2c(sc(NC(=O)c3ccc(C(=O)c4ccccc4)cc3)c2C(N)=O)C(C)(C)N1`, the Potency was 28.2 µM (active). To `Cc1cc(C)cc(NC(=O)CSc2nc3[nH]ncc3c(=O)[nH]2)c1` belongs “inactive”; to `CCN(CC)c1ccc(/C=C/c2cccc[n+]2C)c(OC)c1`, 12.6 µM (active); to `CCCCC(=O)N(C)c1c(CC)nc2c(OCc3ccc(Cl)cc3Cl)cccn12`, “inactive”. Turning to `CCOC(=O)N(C)c1c(CC)nc2c(OCc3ccccc3OC)cccn12`, the Potency entry was “inactive”. On to `COc1ccc(N2C3=C(CC4=C2CC(C)(C)CC4=O)C(=O)CC(C)(C)C3)cc1`, for which the Potency entry is “inactive”. To `CCn1c(-c2ccc(C)cc2)nn(CC(=O)NCCc2ccccc2)c1=S` belongs “inactive”; to `O=C1C(Cl)=C(N2CCC(C(=O)O)CC2)C(=O)c2ccccc21`, “inactive”.
